Source: PubChem BioAssay (The Scripps Research Institute Molecular Screening Center)
M1 antag – blocks human M1 muscarinic receptor; P11229; CHO-K1 hM1, Fluo-8 calcium fluorescence, ACh EC80 antagonist; inhibition, % at 3 µM; hit rate 1.3% among 360,000; AID 588852;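 active means percent inhibition above its own plate's cutoff, namely the mean of that plate's compound wells plus 3 SD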;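 further: peak over basal fluorescence ratio during 140 s after agonist addition; 0% = ACh EC80 plus DMSO and 100% = DMSO alone without agonist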
Target sequence (P11229 whole entry, looked up): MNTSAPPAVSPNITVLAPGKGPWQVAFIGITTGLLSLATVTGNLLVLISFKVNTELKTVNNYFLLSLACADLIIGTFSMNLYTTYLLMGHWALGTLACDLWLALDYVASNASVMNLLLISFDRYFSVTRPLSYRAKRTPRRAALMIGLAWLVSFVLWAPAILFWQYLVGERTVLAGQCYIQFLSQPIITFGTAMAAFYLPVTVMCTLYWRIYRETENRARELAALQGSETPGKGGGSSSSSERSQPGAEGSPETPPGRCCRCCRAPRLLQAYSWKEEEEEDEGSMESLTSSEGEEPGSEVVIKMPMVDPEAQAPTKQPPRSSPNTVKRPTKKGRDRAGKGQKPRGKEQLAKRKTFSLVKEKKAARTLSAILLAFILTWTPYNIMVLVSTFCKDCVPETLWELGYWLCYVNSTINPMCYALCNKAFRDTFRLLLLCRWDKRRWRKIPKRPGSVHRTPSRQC
CHO-K1 Ca ag – counter-screen for M1 agonists: effect in parental CHO-K1 cells. Fluo-8 calcium fluorescence; scaled to maximal ATP response, vehicle zero. activation, % at 3 µM. hit rate 0.48% among 360,000. AID 602248; in the data active means activation above about 15%;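 further: untransfected CHO-K1 host cells lacking M1 receptor as counterscreen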
CHRM1 agonist – human M1 muscarinic receptor agonism. P11229. CHO-K1 hM1, Fluo-8 calcium fluorescence, agonist mode; 0% DMSO, 100% acetylcholine EC100. activation, % at 3 µM. hit rate 0.33% among 360,000. AID 588814;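 active means activation above the run's mean compound activation plus 3 SD, cut at about 16% in these data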;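 further: peak over basal fluorescence ratio within a 140 s kinetic read after compound addition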
CHO-K1 Ca antag – nonselective inhibitor or artifact in parental CHO-K1 cells; ATP-induced calcium, Fluo-8 fluorescence; inhibition, % at 3 µM; hit rate 0.6% among 360,000; AID 602250;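 active means inhibition above a per-plate cutoff, the plate's mean sample inhibition plus 3 SD, cut at about 24% in these data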;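 further: 0% = DMSO plus EC80 ATP and 100% = DMSO alone without ATP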
CHRM1 PAM – positive allosteric modulators of human M1 muscarinic receptor; hit rate 0.088% among 360,000; activation, % at 3 µM; AID 588819; CHO-K1 hM1, Fluo-8 calcium fluorescence, ACh EC20; 0% = ACh EC20, 100% = maximal ACh; P11229; in the data active means activation above about 19%, passing the limit was not always enough
M1 PAM parental – M1 PAM counterscreen hit in parental CHO-K1 cells; hit rate 0.02% among 360,000; activation, % at 3 µM; AID 602247; ATP EC20, Fluo-8 calcium fluorescence; 0% at ATP EC20, 100% at ATP max;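 active means activation above the run cutoff, the mean activation of all test compounds plus 3 SD, cut at about 40% in these data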;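 further: peak over basal fluorescence ratio in a 140 s read after ATP addition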
Starred values were filed as active, the others as inactive; . = not tested or not shown. An excerpt weighted towards active compounds, which were near 2.3% of everything screened.

SMILES	M1 antag	CHO-K1 Ca ag	CHRM1 agonist	CHO-K1 Ca antag	CHRM1 PAM	M1 PAM parental
COc1ccc(N2CCN(C(=O)Oc3ccc([N+](=O)[O-])cc3)CC2)cc1	.	7.1	.	0.2	.	10.7
COc1ccc(C(C(=O)NC2CCCC2)N(Cc2cccnc2)C(=O)Cc2cccs2)c(OC)c1 (stereo not drawn)	-21.4	2.1	-3.5	-13.5	10.8	16.5
COc1ccc(-n2nc(C(=O)NCC(=O)N3CCOCC3)c3ccccc3c2=O)cc1OC	-6.4	2.9	-3.5	-14.9	2.8	14.8
O=C(COC(=O)c1ccc(Br)o1)Nc1ccc2c(c1)OCCO2	-20.4	0.3	-0.3	-11.8	27.5*	4.0
CN1CCS/C1=C\C=C1/SC(=S)N(CC(=O)O)C1=O	6.3	39.6*	11.7	10.6	-8.1	7.0
C[C@@H]1CN([C@H](C)CO)C(=O)CCCn2cc(nn2)CO[C@H]1CN(C)S(=O)(=O)c1ccc(F)cc1	-13.8	0.1	0.1	26.0*	14.4	6.8
Cc1cc(NC(=O)CCC(=O)N(CC(=O)NC2CCCC2)Cc2ccccc2Cl)no1	-3.4	-1.0	-3.3	48.0*	3.2	-2.0
COc1cccc(CN2CCN(C(=O)c3cccc(OC)c3)CC2)c1	-14.1	0.9	-6.2	-4.9	13.4	7.9
COCCCNC(=O)C1c2ccccc2Oc2ccccc21	-3.6	0.7	-4.6	2.3	1.1	2.0
Cc1noc(C)c1COC(=O)c1csc2c1CCC(C)C2 (stereo not drawn)	2.1	-0.6	-6.8	-4.8	-3.0	-0.6
Cc1oc(-c2ccccc2F)nc1CS(=O)(=O)CC(=O)NC1CCCC(C)C1C (stereo not drawn)	-13.1	1.4	-1.0	-5.9	9.5	20.1
Brc1ccc(-c2nn3c(-c4ccco4)nnc3s2)o1	-6.8	0.4	-7.0	24.6*	7.0	-6.3
CC(=O)OCCCCCCCCCCC[N+]1(C)CCCCC1	64.7*	0.0	-5.9	-5.8	-22.8	5.5
CC(C)Nc1nc(NCCN2CCNC2=O)c2sccc2n1	-10.8	0.4	-8.7	-9.1	-1.3	17.1
O=C(CN1CCN(S(=O)(=O)c2ccc(Br)cc2)CC1)Nc1ccc(F)cc1	0.8	1.6	-3.3	-10.3	-3.4	15.5
O=C1/C(=C/c2cccnc2)Sc2ccccc21	-4.1	0.6	9.1	-8.4	24.6*	21.0
Cc1ccc(NC(=O)/C=C\C(=O)NCC(=O)O)cc1	2.7	0.2	-2.9	3.0	-5.5	-3.6
CCn1c(CC(C)C)n[nH]c1=S	4.5	0.2	-3.8	-4.9	4.7	8.3
CCOc1ccc(NS(=O)(=O)c2ccc(C(=O)NCC(c3ccco3)N(C)C)cc2)cc1 (stereo not drawn)	4.6	11.4	8.8	9.9	-10.0	-11.7
CC[C@@H](C)[C@@H](C(=O)N1CCN(C(=O)OC(C)(C)C)CC1)n1cc(CCCCNC(=O)OC(C)(C)C)nn1	36.4*	14.7	-1.1	20.0	-23.6	-10.2
COc1ccc(CCNC(=O)c2ccc(CS(=O)(=O)c3ccc(C)cc3)o2)cc1OC	5.8	5.8	1.6	-8.9	-1.9	-19.0
CCOC(=O)c1ccc(NC(=O)N2CCN(c3cccc(OC)c3)CC2)cc1	44.4*	12.5	-0.8	-2.6	-7.0	1.9
CCOC(=O)COc1cc2c3c(c(=O)oc2cc1C)CCCC3	47.7*	2.7	-5.0	4.6	-22.3	15.1
COc1cccc(CN(C)C(=O)C2CC(=O)N(c3ccc4c(c3)OCCO4)C2)c1 (stereo not drawn)	-9.0	1.7	-4.1	-11.2	10.2	14.3
O=C(COc1ccc2ccccc2c1)Nc1ccncc1	17.8	13.9	-0.1	24.1*	-2.7	-0.4
SMILES	M1 antag	CHO-K1 Ca ag	CHRM1 agonist	CHO-K1 Ca antag	CHRM1 PAM	M1 PAM parental
Cc1ccc(S(=O)(=O)CC2CSc3nnc(C)c(=O)n32)cc1 (stereo not drawn)	-24.0	1.5	-2.8	-17.4	10.7	19.7
O=C(Nc1ccc(F)cc1)NC1CCCCCCC1	1.3	8.5	-0.2	-1.8	-2.9	1.7
CCN(CC)CCCNC(=O)C1c2ccccc2Oc2ccccc21	48.6*	0.7	-8.7	-7.1	-26.1	18.0
C/C(CC(=O)Nc1cccc(Cl)c1Cl)=N\NC(=O)c1ccccc1N	7.5	0.6	-9.7	13.7	-11.4	-12.5
COc1cccc(CN2CCN(C(=O)c3ccc(-c4ccccc4)cc3)CC2)c1OC	-2.7	15.9*	-9.2	9.8	8.2	9.9
Cc1cc(OCC(=O)Nc2ccncc2)cc(C)c1Br	7.3	9.7	9.6	25.2*	-11.3	-5.0
CCOC(=O)c1c(-c2ccccc2Cl)csc1NC(=O)c1cc(S(=O)(=O)N2CCOCC2)ccc1C	-1.5	0.2	-9.5	-7.1	5.0	20.0
Cc1ccccc1OCCC(=O)OCC(=O)c1c(N)n(CC(C)C)c(=O)n(C)c1=O	38.0*	15.2*	1.5	24.1*	-15.4	-11.8
CCOc1ccc(NC(=O)CN(C)C(=O)c2cc(-c3ccc(OC)cc3)nc3ccccc23)cc1OCC	30.3*	5.3	-2.1	14.1	-8.2	-15.3
COc1cccc(OCCCCN2CCCCC2)c1	8.4	1.0	-8.6	-14.0	-10.6	20.2
CC1CCN(CC(O)CN2c3ccccc3Sc3ccccc32)CC1 (stereo not drawn)	8.3	25.5*	-5.0	2.1	-11.3	1.7
Cc1cccc(N2C(=O)CC(N3CCN(c4ccccn4)CC3)C2=O)c1 (stereo not drawn)	2.0	1.4	-12.2	-3.4	9.4	16.9
COc1ccc(C(CNC(=O)c2cccc(S(=O)(=O)NCc3ccccc3)c2)N2CCOCC2)cc1 (stereo not drawn)	-6.3	-0.2	-2.7	3.9	4.8	0.0
CCCCc1nnc(NC(=O)C(C)Sc2nc(O)c(Cc3ccccc3)c(=O)[nH]2)s1 (stereo not drawn)	-5.4	0.2	-3.2	2.1	3.7	11.7
CCOC(=O)N1CCC(NC(=O)c2cc(C(=O)NCc3ccc(F)cc3)ccc2CO)CC1	-0.1	-1.0	-2.0	5.7	3.4	-0.7
O=C(Nc1ccc(S(=O)(=O)N2CCCC2)cc1)C1CCN(S(=O)(=O)c2ccc(F)cc2)CC1	9.5	10.6	17.3*	0.8	-8.2	-0.7
CN(C)CCNc1nc2sc3c(c2c(=O)n1Cc1ccccc1)CCCCC3	73.3*	13.1	-10.6	12.0	-29.9	3.8
COc1ccc(C(CNC(=O)C(CC(C)C)NS(=O)(=O)c2ccc(C)cc2)N2CCOCC2)cc1 (stereo not drawn)	-3.2	1.2	-6.5	-12.3	4.1	5.7
